The source of these data is PubChem BioAssay (Tox21).

A short description of assay [1]: qHTS assay to identify small molecule antagonists of the glucocorticoid receptor (GR) signaling pathway - cell viability counter screen (AID 720693). Further: nearly all actives have a fitted effect of over 55% in size. Further: potency means the concentration at half of the fitted maximal effect.
Assay [2] in a line: qHTS assay for identifying genotoxic compounds that show differential cytotoxicity against isogenic chicken DT40 cell lines with known DNA damage response pathways - wild type cell line (AID 743012). Further: nearly all actives have a fitted effect of over 60% in size. Further: potency means the concentration at half of the fitted maximal effect. Put shortly: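 Cells (DT40 wild type, 300/well) are treated with DMSO-dissolved compounds after a ~0.5 h pre-incubation and kept 40 h at 37 C/5% CO2. Viability is then measured by CellTiter-Glo luminescence following 30 min at room temperature.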
On the technique in general: Quantitative high-throughput screening tests each substance at several concentrations.

A short description of assay [3]: qHTS assay for identifying genotoxic compounds that show differential cytotoxicity against isogenic chicken DT40 cell lines with known DNA damage response pathways - Rev3 mutant cell line (AID 743014). Further: nearly all actives have a fitted effect of over 55% in size. Further: potency means the concentration at half of the fitted maximal effect.
A short description of assay [4]: qHTS assay for identifying genotoxic compounds that show differential cytotoxicity against isogenic chicken DT40 cell lines with known DNA damage response pathways - Rad54/Ku70 mutant cell line (AID 743015). Further: nearly all actives have a fitted effect of over 60% in size. Further: potency means the concentration at half of the fitted maximal effect.
Assay [5] can be described thus: qHTS assay to identify small molecule antagonists of the thyroid receptor (TR) signaling pathway - cell viability counter screen (AID 743064). Further: nearly all actives have a fitted effect of over 50% in size. Further: potency means the concentration at half of the fitted maximal effect. Summed up:
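GH3.TRE-Luc rat pituitary cells carrying a TRE-luciferase reporter were treated with compound plus 1 nM T3 (final) for 23.5 h at 37 °C. Viability was then read in the same wells by CellTiter-Fluor fluorescence after a further 30 min.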

Assay [6] in a line: qHTS assay to identify small molecule antagonists of the thyroid receptor (TR) signaling pathway (AID 743065). Further: nearly all actives have a fitted effect of over 55% in size. Further: potency means the concentration at half of the fitted maximal effect. Put shortly:
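Antagonism measured as loss of luciferase signal in GH3 cells stably carrying a TRE-luciferase reporter, co-treated with compound and T3 (1 nM final) for 23.5 h at 37 C. Viability was read in the same well by CellTiter-Fluor.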

Assay [7] relates to thyroid hormone receptor (rat, GH3 cells). Briefly: qHTS assay to identify small molecule agonists of the thyroid receptor (TR) signaling pathway (AID 743066; calls by dose curve).
Assay [8] in a line: qHTS assay to identify small molecule antagonists of the estrogen receptor alpha (ER-alpha) signaling pathway - cell viability counter screen (AID 743074; calls by dose curve;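 further: HEK293 cells carrying ER-alpha-UAS-bla reporter stimulated with 17beta-estradiol; nearly all actives have a fitted effect of over 45% in size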; further: potency means the concentration at half of the fitted maximal effect).
In assay [9] the target is Estrogen receptor (Homo sapiens) (UniProt P03372). Put plainly: qHTS assay to identify small molecule agonists of the estrogen receptor alpha (ER-alpha) signaling pathway (AID 743075; calls by dose curve).
Estrogen receptor (Homo sapiens), sequence (P03372 whole entry, looked up): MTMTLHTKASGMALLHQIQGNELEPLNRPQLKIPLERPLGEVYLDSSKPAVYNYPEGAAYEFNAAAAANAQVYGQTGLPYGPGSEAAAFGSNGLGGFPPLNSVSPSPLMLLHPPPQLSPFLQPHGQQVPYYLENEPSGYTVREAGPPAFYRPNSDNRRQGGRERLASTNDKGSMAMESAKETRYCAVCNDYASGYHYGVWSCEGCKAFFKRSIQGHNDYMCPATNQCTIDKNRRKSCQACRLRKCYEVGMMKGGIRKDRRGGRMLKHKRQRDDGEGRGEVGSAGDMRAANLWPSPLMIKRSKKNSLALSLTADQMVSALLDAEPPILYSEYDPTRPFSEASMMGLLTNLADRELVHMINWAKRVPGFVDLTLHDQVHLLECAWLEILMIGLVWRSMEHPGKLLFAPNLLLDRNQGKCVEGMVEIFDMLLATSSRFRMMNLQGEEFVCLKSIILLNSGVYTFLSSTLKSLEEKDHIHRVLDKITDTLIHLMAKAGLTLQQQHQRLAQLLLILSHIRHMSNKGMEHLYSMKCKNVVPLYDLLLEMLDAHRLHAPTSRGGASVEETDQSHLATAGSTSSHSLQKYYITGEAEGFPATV
The nature of assay [10]: qHTS assay to identify small molecule antagonists of the estrogen receptor alpha (ER-alpha) signaling pathway using the BG1 cell line (AID 743080; calls by dose curve;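 further: BG1 cells stimulated with 17beta-estradiol alongside compound; nearly all actives have a fitted effect of over 25% in size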). Put shortly:
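BG1Luc4E2, endogenous ER-alpha, 4xERE-luc; 5 d charcoal-stripped FBS, phenol red free; 24 h plating; cpd + 17beta-estradiol 21.5 h, 37 C/5% CO2; CellTiter-Fluor viability 30 min, then ONE-Glo luciferase 30 min RT.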

Assay [11] in a line: qHTS assay to identify small molecule antagonists of the estrogen receptor alpha (ER-alpha) signaling pathway using the BG1 cell line - cell viability counter screen (AID 743081).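 Further: compound given together with 17beta-estradiol as the ER stimulus; nearly all actives have a fitted effect of over 45% in size.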 Further: potency means the concentration at half of the fitted maximal effect.
The next assay deals with Aromatase (Homo sapiens) (UniProt P11511). Briefly: qHTS assay to identify aromatase inhibitors (AID 743083). Further: nearly all actives have a fitted effect of over 55% in size.
Aromatase (Homo sapiens), sequence (P11511 whole entry, looked up): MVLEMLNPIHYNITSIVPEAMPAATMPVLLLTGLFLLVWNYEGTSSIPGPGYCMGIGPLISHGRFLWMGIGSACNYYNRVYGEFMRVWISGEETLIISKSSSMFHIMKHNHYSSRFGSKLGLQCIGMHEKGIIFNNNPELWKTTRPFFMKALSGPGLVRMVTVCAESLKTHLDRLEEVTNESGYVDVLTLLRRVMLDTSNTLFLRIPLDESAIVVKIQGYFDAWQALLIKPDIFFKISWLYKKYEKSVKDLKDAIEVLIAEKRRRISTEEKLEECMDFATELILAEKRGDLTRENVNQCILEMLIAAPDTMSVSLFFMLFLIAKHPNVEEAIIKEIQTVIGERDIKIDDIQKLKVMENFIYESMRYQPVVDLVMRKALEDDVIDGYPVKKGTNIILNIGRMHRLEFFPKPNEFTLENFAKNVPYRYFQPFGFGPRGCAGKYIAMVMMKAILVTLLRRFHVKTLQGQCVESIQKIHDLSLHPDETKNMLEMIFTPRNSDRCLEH
Assay [12] can be described thus: qHTS assay to identify small molecule antagonists of the androgen receptor (AR) signaling pathway - cell viability counter screen (AID 743033; further: nearly all actives have a fitted effect of over 45% in size; further: potency means the concentration at half of the fitted maximal effect).
Assay [13] in a line: qHTS assay to identify small molecule antagonists of the androgen receptor (AR) signaling pathway using the MDA cell line - cell viability counter screen (AID 743041; further: nearly all actives have a fitted effect of over 45% in size; further: potency means the concentration at half of the fitted maximal effect). Put shortly:
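Cells were plated at 3,000 per well and left 5 h. Compounds in DMSO were then pinned in, followed by R1881. After 16 h at 37C, CellTiter-Fluor fluorescence gave viability.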

Assay [14] concerns the target Estrogen receptor (Homo sapiens) (UniProt P03372). Briefly: qHTS assay to identify small molecule antagonists of the estrogen receptor alpha (ER-alpha) signaling pathway (AID 743069; active means well fitted curve in the direction sought with a large enough effect in the signal ratio in the repeat runs, not every such curve was filed as active; the % refers to the signal ratio). Summed up: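 ER-alpha-UAS-bla GripTite HEK293 line; 2% charcoal-stripped FBS overnight; plated, 4 hr 37C/5% CO2; cpd in DMSO + 17beta-estradiol, 18 hr 37C; LiveBLAzer B/G FRET substrate 2 hr RT; fluorescence intensity.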

The target is the same in assay [15]. Put plainly: qHTS assay to identify small molecule agonists of the estrogen receptor alpha (ER-alpha) signaling pathway using the BG1 cell line (AID 743079). Further: nearly all actives have a fitted effect of over 20% in size. Further: potency means the concentration at half of the fitted maximal effect. Particulars: BG1Luc4E2 cells, ERE-luciferase agonist, 22 h; activation: at 70.3 µM (top of the series).
In assay [16] the target is Androgen receptor (Homo sapiens) (UniProt P10275). Put plainly: qHTS assay to identify small molecule agonists of the androgen receptor (AR) signaling pathway (AID 743036; active means well fitted activation curve with a large enough effect in the signal ratio in the repeat runs, with a control signal flat, not every such curve was filed as active; the % refers to the signal ratio). Put shortly: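 HEK293 cells stably carrying a UAS-driven beta-lactamase reporter (GeneBLAzer AR-UAS-bla-GripTite) were plated at 2,000 cells/well, rested 4 h at 37C, then exposed to compounds in DMSO for 16 h. LiveBLAzer B/G FRET substrate was added for 2 h at room temperature; fluorescence read.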
Androgen receptor (Homo sapiens), sequence (P10275 whole entry, looked up): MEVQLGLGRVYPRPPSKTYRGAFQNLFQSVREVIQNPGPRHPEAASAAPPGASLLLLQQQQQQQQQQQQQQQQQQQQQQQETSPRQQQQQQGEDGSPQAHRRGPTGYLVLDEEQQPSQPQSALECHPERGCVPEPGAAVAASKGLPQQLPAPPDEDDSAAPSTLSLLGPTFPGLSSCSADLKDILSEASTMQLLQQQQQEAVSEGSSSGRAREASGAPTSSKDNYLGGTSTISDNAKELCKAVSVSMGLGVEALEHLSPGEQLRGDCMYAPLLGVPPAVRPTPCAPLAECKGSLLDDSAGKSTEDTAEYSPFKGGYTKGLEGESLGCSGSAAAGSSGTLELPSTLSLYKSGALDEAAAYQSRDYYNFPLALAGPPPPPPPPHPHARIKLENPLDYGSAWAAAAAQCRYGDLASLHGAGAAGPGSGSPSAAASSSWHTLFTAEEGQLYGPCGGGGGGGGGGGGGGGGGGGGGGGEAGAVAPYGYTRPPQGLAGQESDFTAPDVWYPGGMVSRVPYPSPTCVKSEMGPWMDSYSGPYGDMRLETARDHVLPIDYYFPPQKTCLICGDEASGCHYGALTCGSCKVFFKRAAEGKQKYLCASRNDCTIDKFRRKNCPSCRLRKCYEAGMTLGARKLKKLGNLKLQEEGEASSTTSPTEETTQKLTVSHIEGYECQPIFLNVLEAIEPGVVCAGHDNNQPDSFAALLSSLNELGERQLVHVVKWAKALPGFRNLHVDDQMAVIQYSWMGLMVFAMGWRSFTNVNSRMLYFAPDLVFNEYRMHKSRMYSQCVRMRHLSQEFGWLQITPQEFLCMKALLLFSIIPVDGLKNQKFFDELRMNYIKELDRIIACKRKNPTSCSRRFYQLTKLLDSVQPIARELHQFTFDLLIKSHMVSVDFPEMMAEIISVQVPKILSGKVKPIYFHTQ

For assay [17] the target is unchanged. Briefly: qHTS assay to identify small molecule agonists of the androgen receptor (AR) signaling pathway using the MDA cell line (AID 743040; further: nearly all actives have a fitted effect of over 20% in size). Summed up: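 Cells plated, 5 h at 37C/0% CO2; compound or DMSO pinned; 16 h at 37C; ONE-Glo added; luminescence measured after 30 min at room temperature. Reporter line: MDA-kb2 with MMTV-luciferase responsive to AR and GR.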

Assay [18] shares this target. Briefly: qHTS assay to identify small molecule antagonists of the androgen receptor (AR) signaling pathway using the MDA cell line (AID 743042; further: nearly all actives have a fitted effect of over 55% in size). Summed up:
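Antagonist mode: compounds plus R1881 agonist added to MDA-kb2 AR-luc cells, incubated 16 h at 37C. Luciferase reporter luminescence quantified, with multiplexed CellTiter-Fluor readout for cell viability.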

For assay [19] the target is unchanged. Briefly: qHTS assay to identify small molecule antagonists of the androgen receptor (AR) signaling pathway (AID 743035; active means well fitted inhibition curve with a large enough effect in the signal ratio in the repeat runs, not every such curve was filed as active; the % refers to the signal ratio). Summed up: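 Antagonism is scored as loss of R1881-driven beta-lactamase reporter expression in HEK293 cells carrying the reporter under a UAS element, after 16 h co-treatment at 37C and a 2 h room-temperature FRET substrate read.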

Each structure is given as a SMILES string. Values without a mark were called inactive. Records with an inconclusive call do not appear. Active and inactive are the calls of the source. Unless noted, the call rests on the fitted dose curve; in most records, active means well fitted curve in the direction sought with a large enough effect in the repeat runs; inconclusive means weak or mixed curves; inactive means no such curve, though single readings can be large; an effect the other way counts as inactive or inconclusive.

As for `CC(C)(C)c1ccc(OP(=O)(Oc2ccccc2)Oc2ccccc2)cc1`, the Potency result in assay [1], in assay [7], in [8], in assay [9], in assay [10] and in assay [11] was “inactive” in each case. Also, the Potency entry with Aromatase (Homo sapiens) was “inactive”. The Potency is 61.5 µM (active) in assay [2]; 27.5 µM (active) in assay [3]; 19.4 µM (active) in assay [4]; 27.5 µM (active) in [5]; 27.5 µM (active) in assay [6].

In the case of `[C-]1=CC=CC1.[Cl][Zr+2][Cl].c1cc[cH-]c1`, the Potency entry in assay [1], in assay [2], in assay [3], in [12], in [13] and in assay [6] was “inactive” throughout. The Potency entry in assay [7], in assay [8] and in assay [11] was “inactive” in each case.

Turning to `C=CC(=C)C`, the Potency result in [1], in assay [12], in [5], in [7], in assay [8] and in [9] was “inactive” in each case. Also, the Potency result (in assay [11]; in the assay with Aromatase (Homo sapiens)) was “inactive” each time. The Potency in [2] is 27.3 µM (active); in assay [3], 21.7 µM (active); in [4], 24.3 µM (active).

With `COc1cnc(OC)n2nc(NS(=O)(=O)c3c(OCC(F)F)cccc3C(F)(F)F)nc12`, the Potency entry in assay [1], in assay [2], in assay [3], in [12], in assay [13] and in assay [6] was “inactive” throughout. Further, the Potency entry in [7], in assay [14], in [8], in [9], in assay [15] and in assay [10] was “inactive” in each case. Besides, the Potency entry (in assay [11]; with Aromatase (Homo sapiens)) was “inactive” throughout.

As for `CCC[CH2][Sn]([CH2]CCC)([CH2]CCC)[CH2]CCC`, the Potency is 54.9 µM (active) in assay [1]; 7.7 µM (active) in [2]; 21.7 µM (active) in assay [3]; 43.6 µM (active) in assay [12]; 61.1 µM (active) in assay [13]; 30.6 µM (active) in assay [5]. In addition, the Potency in assay [6] is 19.3 µM (active). In addition, the Potency result with Aromatase (Homo sapiens) is “inactive”.

Consider `CCOP(=O)(OCC)Oc1cc(C)nc(C(C)C)n1`, for which the Potency entry in assay [1], in [2], in assay [3], in assay [12], in assay [13] and in assay [5] was “inactive” in each case. The Potency result (in assay [6]; in assay [7]; in [8]; in assay [11]; with Aromatase (Homo sapiens)) was “inactive” each time.

`CCC(C)Nc1c([N+](=O)[O-])cc(C(C)(C)C)cc1[N+](=O)[O-]` (stereo not given): the Potency entry in [1], in [2], in [3], in assay [4], in assay [12] and in assay [13] was “inactive” each time. Also, the Potency result (in assay [14]; in assay [8]; in assay [9]; in assay [10]; in assay [11]; with Aromatase (Homo sapiens)) was “inactive” throughout. The Potency in assay [15] was 61.1 µM (active).

For the molecule `CC1(C)C(C=C(Cl)Cl)C1C(=O)OC(C#N)c1ccc(F)c(Oc2ccccc2)c1` (stereo not given), the Potency result in assay [1], in assay [2], in [3], in [12], in assay [13] and in assay [5] was “inactive” throughout. Further, the Potency result in assay [7], in [14], in assay [8], in [9], in assay [15] and in [11] was “inactive” throughout.

On to `CC1=C2C[C@H]3[C@@H](CC=C4C[C@@H](O)CC[C@@]43C)[C@@H]2CC[C@]12O[C@@H]1C[C@H](C)CN[C@H]1[C@H]2C`, for which the Potency result in assay [1], in assay [12], in assay [13], in assay [18], in assay [5] and in assay [7] was “inactive” each time. Besides, the Potency result (in assay [14]; in assay [8]; in assay [9]; in assay [15]; with Aromatase (Homo sapiens)) was “inactive” in each case. In addition, the Potency in assay [2] was 29.8 µM (active); in assay [3], 8.41 µM (active). Besides, the call in assay [16] and in assay [17] was inactive.

Take `CCOP(=S)(OCC)Oc1cc(C)nc(N(CC)CC)n1`: the Potency entry in assay [1], in assay [19], in assay [13], in assay [18], in [5] and in [7] was “inactive” throughout. In addition, the Potency entry in [9] and in assay [11] was “inactive” each time. Also, the Potency in assay [2], in assay [3] and in assay [4] was 27.3 µM (active) in each case. For the same molecule, the molecule was classed as inactive in assay [16] and in [17].

For `OCC(Br)CBr` (stereo not given), the Potency result in assay [1], in [2], in assay [3], in assay [4], in assay [12] and in assay [5] was “inactive” in each case. The Potency entry in assay [6], in assay [7], in [8], in assay [9], in [15] and in assay [11] was “inactive” each time. The Potency entry with Aromatase (Homo sapiens) is “inactive”.

`CC(=O)[O][Sn]([c]1ccccc1)([c]1ccccc1)[c]1ccccc1`: the Potency in [1] was 0.871 µM (active); in assay [2], 0.122 µM (active); in [3], 0.172 µM (active); in assay [12], 0.245 µM (active); in assay [13], 5.45 µM (active); in assay [8] it was 0.195 µM (active). Further, the Potency in assay [11] was 3.86 µM (active).

Turning to `Clc1ccc(C2(Cn3cncn3)OCCO2)c(Cl)c1`, the Potency result in assay [1], in [12], in [13], in assay [5], in assay [14] and in assay [8] was “inactive” throughout. Moreover, the Potency result (in assay [9]; in [15]; in assay [11]; with Aromatase (Homo sapiens)) was “inactive” each time. Moreover, the Potency in [2] is 61.1 µM (active); in [3], 30.6 µM (active).
